From PubChem BioAssay
Hits are enriched below; roughly 12% of the tested compounds scored in any of these assays.
Lmaj promast = reduces viability of Leishmania major promastigotes. 9% of 200,000 active. resazurin fluorescence viability. inhibition, % at 10 µM; in the data active = inhibition above about 50%;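 note: promastigotes grown with compound for 44 hours at 28 °C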
KCC2 mod = KCC2 (human) Cl- transport modulation | 2.2% of 190,000 active | AID 1456 | Q9H2X9 | B-score of Tl+ flux slope (higher = more flux/activation; lower = inhibition) at 10 µM | KCC2 cells, thallium flux FluoZin-2 fluorescence;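 active = thallium flux slope and its plate-corrected score both differing from the plate sample mean at a set confidence after two filtering rounds, in either direction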;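 note: slope of fluorescence scaled to starting intensity during 10 to 20 s after thallium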
ROMK primary = modulators of human ROMK potassium channel | P48048 | Tet-inducible ROMK, thallium flux fluorescence; actives lie on both sides | B-score at 10 µM | 2% of 130,000 active | AID 1918;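 active = signal ratio slope over the read window, or its plate-corrected B-score, at least 3 SD from the plate mean, either direction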;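 note: B-score of the F/F0 ratio slope over 7 to 12 s after thallium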
Target sequence (P48048 whole entry, looked up): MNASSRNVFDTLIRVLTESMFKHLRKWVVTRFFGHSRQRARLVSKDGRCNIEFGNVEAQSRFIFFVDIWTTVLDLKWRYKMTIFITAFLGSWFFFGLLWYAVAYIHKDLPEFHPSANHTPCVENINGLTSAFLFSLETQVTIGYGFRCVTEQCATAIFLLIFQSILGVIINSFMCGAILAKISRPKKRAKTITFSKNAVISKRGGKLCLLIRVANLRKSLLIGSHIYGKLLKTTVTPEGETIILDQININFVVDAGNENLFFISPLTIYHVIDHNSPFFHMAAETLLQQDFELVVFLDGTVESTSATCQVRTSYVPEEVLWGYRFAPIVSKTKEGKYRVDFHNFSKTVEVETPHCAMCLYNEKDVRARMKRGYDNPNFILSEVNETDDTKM
WT yeast gro inh = growth inhibition of WT yeast, mitochondrial fusion screen. 2.1% of 190,000 active. mitochondrial fusion phenotypic screen, WT strain. inhibition, % at 10 µM. AID 1362; in the data active = inhibition above about 58%; tested in S. cerevisiae
m-calpain inh = blocks pig calpain II enzyme activity; purified calpain II, fluorogenic peptide substrate, 30 min; inhibition, % at 16 µM; 0.37% of 220,000 active; AID 1236;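 active = inhibition above about 50%, limit read from the data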
KCC2 secondary = confirmation of human KCC2 transport modulators | shares compounds with KCC2 mod | HEK293-KCC2, thallium flux, FluoZin2 fluorescence; active compounds read high | normalised thallium flux (F/F0 slope) at 10 µM | 15% of 3,700 active;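 active = thallium flux slope above the same plate's solvent-only control mean plus 3 SD; inconclusive = the two replicate wells disagree; inactive = no significant difference from solvent-only control wells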
KCC2 bumet counter = bumetanide-insensitive thallium flux in KCC2 cells with ouabain, counter-screen | shares compounds with KCC2 mod | HEK293-KCC2 + bumetanide/ouabain, thallium flux FluoZin2; active compounds read high | normalized thallium flux at 10 µM | 49% of 3,700 active | AID 1714;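 active = thallium entry rate above the same plate's blocked-transporter control wells by more than 3 SD; inconclusive = the two repeat wells disagree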;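 note: raw slope of fluorescence over initial fluorescence between 10 and 20 s after thallium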
KCC2 sec2 = KCC2 (human) modulation, second secondary assay; shares compounds with KCC2 mod; HEK293-KCC2, thallium flux FluoZin2 fluorescence; actives lie on both sides; F/F0 rise rate, 10–20 s post-thallium; normalized thallium flux at 10 µM; 23% of 3,700 active;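 active = thallium flux slope more than 3 SD above or below the plate's solvent-only control mean, mostly below; inconclusive = the two repeat wells disagreed; inactive = no significant shift from solvent-only controls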;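 note: raw slope with 0.1% DMSO as baseline and bumetanide as block control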
HEK293 Tl flux = counter-screen for KCC2 modulators: effect in parental HEK293 cells. shares compounds with KCC2 mod. thallium flux FluoZin2, ouabain; baseline-ratio fluorescence slope, 10–20 s after thallium. thallium flux rate (normalised fluorescence) at 10 µM. 46% of 3,700 active. AID 1716;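 active = thallium flux rate significantly above the same plate's solvent-only control wells, beyond their mean plus 3 SD; inconclusive = the two replicate wells gave conflicting results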
KCC2 ouabain = modulates human KCC2 on retest with ouabain. shares compounds with KCC2 mod. HEK293-KCC2, thallium flux FluoZin2 fluorescence; bidirectional: low = inhibitor, high = activator. 48% of 3,700 active. raw Tl+ flux slope (below DMSO = inhibition, above = activation) at 10 µM. AID 1717;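 active = thallium flux slope beyond 3 SD from same-plate DMSO control mean in most replicates, usually higher, sometimes lower; inconclusive = repeat tests gave conflicting results; inactive = no significant difference from controls in most replicates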;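 note: slope of initial-normalized fluorescence between seconds 10 and 20 after thallium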
HEK counter2 = counter-screen for KCC2 modulators: effect in parental HEK293 cells. shares compounds with KCC2 mod. thallium flux FluoZin-2 fluorescence slope. AID 1718. 33% of 3,700 active. thallium flux slope at 10 µM;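 active = thallium flux slope above the same plate's solvent-control mean plus 3 SD in both duplicate wells; inconclusive = duplicate wells that disagreed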;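 note: run without ouabain in cells lacking the KCC2 cotransporter; slope of fluorescence scaled to its starting value between 10 and 20 s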
Numbers without * were called inactive; i = inactive; ? = inconclusive; . = not tested or not shown.

SMILES	Lmaj promast	KCC2 mod	ROMK primary	WT yeast gro inh	m-calpain inh	KCC2 secondary	KCC2 bumet counter	KCC2 sec2	HEK293 Tl flux	KCC2 ouabain	HEK counter2
C/C(=N\NC(=O)C1(C)NC(C)(C)Cc2ccccc21)c1ccccc1 (configuration not stated)	-0.3	-1.49	0.41	27.6	15.4	.	.	.	.	.	.
O=C(NCCc1ccccc1)/C(=N\O)c1ccccc1	-3.5	.	0.376	-10.1	15.7	0.00604	0.00444	?	0.0072	0.0155	0.01
O=C(NC(Cc1ccccc1)C(=O)OCC(=O)N1CCc2ccccc21)c1ccco1 (configuration not stated)	-0.7	-3.68*	.	11.7	-10.2	0.0149	0.00499	0.0218*	0.00696	0.0147	0.00966
CC(N=C1NC(C)(C)Cc2ccccc21)C(=O)O (configuration not stated)	1.4	.	.	5.6	-21.7	.	.	.	.	.	.
NNC(=O)c1csc(Cc2c(Cl)sc3ccc(Cl)cc23)n1	.	0.293	-2.01	.	32.8	.	.	.	.	.	.
CCOc1ccc2nc(NC(NC(=O)CC)(C(=O)OC)C(F)(F)F)sc2c1 (configuration not stated)	27.8	-0.285	.	1.2	7.6	.	.	.	.	.	.
CCCc1cc(C(=O)Nc2c(C)n(C)n(-c3ccccc3)c2=O)no1	-5.0	.	.	-0.4	-6.9	.	.	.	.	.	.
O=C(NC(=S)N1CCN(c2nc(-c3ccccc3)cs2)CC1)c1cccnc1	-5.4	33.6*	1.14	44.4	-18.1	0.0277*	0.111*	?	0.0415*	0.0704*	0.0151*
COc1cc2c3c(c1)c(N=NC(N)=S)c(O)n3C(C)(C)C=C2C	.	20.7*	.	.	-11.3	?	0.026*	0.0367	0.017*	?	0.0142*
Fc1cccc2sc(Nc3nc4c(F)cccc4s3)nc12	-7.9	18*	0.724	20.9	-29.5	?	0.0355*	0.031	0.0523*	0.0339*	?
O=C(Nc1nnc(-c2ccncc2)o1)c1ccc(Br)s1	14.3	4.64*	0.415	12.7	35.9	0.0174	0.00956*	0.0308	0.014*	0.0201	0.0153*
COCCN(C(=O)CNC(=O)c1cccs1)C(C(=O)NC1CCCCC1)c1ccco1 (configuration not stated)	7.0	.	-0.0309	53.8	6.3	0.00698	0.0041	0.034	0.00695	0.019	0.0113
O=c1c2c([nH]c3ccccc13)CCCCC2	.	i	0.149	.	-22.2	.	.	.	.	.	.
CCc1ccc2nc(Nc3nc(COC)cc(=O)[nH]3)nc(C)c2c1	11.6	-1.55	.	-1.9	-19.3	.	.	.	.	.	.
C=CCN1C(=O)C(Cc2ccc(SC(F)F)cc2)SC1=Nc1ccc(C(=O)O)cc1 (configuration not stated)	-8.5	0.275	0.0168	-15.1	13.8	.	.	.	.	.	.
CS(=O)c1ccccc1COC(=O)Nc1ccccc1 (configuration not stated)	-1.7	1.14	-0.582	-4.4	-19.0	.	.	.	.	.	.
Cc1nc(CS(=O)(=O)c2ccc(Cl)cc2)sc1C(=O)O	.	0.388	.	.	-20.0	.	.	.	.	.	.
O=C(/C=C\c1ccccc1)Nc1ccc(NC(=O)c2ccco2)cc1	-0.7	-0.549	0.0722	22.9	7.1	.	.	.	.	.	.
Cc1ccc(N2CC(C(=O)N3CCc4ccccc4C3)CC2=O)cc1 (configuration not stated)	-2.0	.	.	-3.8	18.6	0.00694	0.00424	0.029	0.00707	0.0169	0.00967
CC1CCCN(C(=O)CCCn2c(=S)[nH]c3ccccc3c2=O)C1 (configuration not stated)	13.5	3.15*	-0.00874	-2.8	8.9	0.00697	0.00992*	0.0319	0.00985*	?	0.0118*
O=C(COC(=O)[C@@H]1CCCN1C(=O)c1cccs1)Nc1ccc(F)cc1[N+](=O)[O-]	-1.6	-1.44	-0.488	11.9	31.0	.	.	.	.	.	.
Nc1c(C(=O)c2ccccc2)sc2snc(SCC(=O)c3ccccc3)c12	7.8	.	.	44.2	-5.0	0.00845	0.00659	0.0304	0.00716	0.0193	0.00997
CC(=O)c1sc(NC(=O)CN2C(=O)CCC2=O)nc1C	-3.9	0.0196	.	.	.	.	.	.	.	.	.
O=c1c2ccccc2c(-c2n[nH]c(=S)o2)nn1Cc1ccccc1	-8.4	-4.92*	1.74	-3.6	4.2	0.00881	0.00568	?	0.00684	0.0136*	?
Cc1ccccc1-n1nnnc1SCc1csc(-c2ccccc2)n1	12.0	-1.71	.	34.2	-13.6	.	.	.	.	.	.
SMILES	Lmaj promast	KCC2 mod	ROMK primary	WT yeast gro inh	m-calpain inh	KCC2 secondary	KCC2 bumet counter	KCC2 sec2	HEK293 Tl flux	KCC2 ouabain	HEK counter2
CCOc1cc(/C=C2\CCCC(C(=O)C(F)(F)F)=C2O)ccc1O	15.1	0.00932	-1.15	12.6	2.4	.	.	.	.	.	.
NNC(=O)CS(=O)(=O)CS(=O)(=O)CC(=O)NN	.	2.56	.	.	-10.1	.	.	.	.	.	.
CC(C)N1CCC(NC(=O)NC2CCCCC2)CC1	-1.5	0.458	-0.294	-1.1	-7.0	.	.	.	.	.	.
C/C(N)=C(/C#N)C(=O)CSc1nc2ccccc2c(=O)n1Cc1ccc(C)cc1	10.3	21.7*	0.251	-0.8	-53.5	0.00795	0.0213*	0.0316	0.025*	0.0289*	0.0156*
Cc1cccc(C(C)C)c1NC(=O)C1CN(S(=O)(=O)c2ccccc2)CCN1S(=O)(=O)c1ccccc1 (configuration not stated)	4.7	-1.13	.	-5.2	-50.6	.	.	.	.	.	.
CC(OC(=O)c1ccncc1)C(=O)Nc1ccc([N+](=O)[O-])cc1Cl (configuration not stated)	2.0	0.372	-0.383	-4.8	-8.7	.	.	.	.	.	.
S=C(NCc1ccccc1Cl)Nc1ccccc1Cl	11.1	6.05*	-2.14	46.2	1.4	0.00892	0.0118*	0.0287	0.00746	?	0.00855
Cn1nnc(NC(=S)NC(=O)c2ccc(-c3ccc(Br)cc3)o2)n1	-0.8	5.2*	0.185	58.5*	-13.9	0.0141*	0.0177*	0.0316	0.0167*	?	0.0121
Cc1ccc(NC(=O)CSc2nnc(/N=C/N(C)C)s2)cc1	0.1	0.85	0.384	-10.6	24.9	.	.	.	.	.	.
CCN(CC)S(=O)(=O)c1ccc(Cl)c(OC)c1	6.4	.	-0.446	-15.6	-7.8	0.00798	0.00515	0.029	0.00654	0.0204	0.00873
O=C(O)c1sccc1SCc1ccc(Cl)cc1Cl	-3.1	.	.	-8.7	-25.0	0.0153	0.00483	0.0217*	0.00554*	0.011*	0.00821
Oc1[nH]c2ccccc2c1/C=N/c1nccs1	2.7	15.1*	.	34.5	3.1	0.0132*	0.0231*	0.0345	?	?	?
Fc1cccc(F)c1/C=N/NC(=S)Nc1cccnc1	3.0	5.24*	0.445	-4.3	-6.9	0.00633	0.012*	0.0275	0.0117*	?	0.0107
Clc1cccc(-c2nnc(SC/C=C/c3ccccc3)n2Cc2ccco2)c1	14.0	-3.31*	.	54.9	6.9	0.00524	?	0.0303	0.00592*	0.0153*	?
